Assay outcomes as filed in PubChem.
Sampled rows, rich in hits. Any-hit rate of the full collection: about 4.6%.
D1 PAM: potentiators of human D1 dopamine receptor; P21728; HEK293 TREx D1 cells, calcium flux, dopamine EC20 potentiation; potentiation, % at 10 µM; 360,000 tested, 0.036% active; AID 504651; in the data active = potentiation above about 30%; also: 0% is about no effect
Target sequence (P21728 whole entry, looked up): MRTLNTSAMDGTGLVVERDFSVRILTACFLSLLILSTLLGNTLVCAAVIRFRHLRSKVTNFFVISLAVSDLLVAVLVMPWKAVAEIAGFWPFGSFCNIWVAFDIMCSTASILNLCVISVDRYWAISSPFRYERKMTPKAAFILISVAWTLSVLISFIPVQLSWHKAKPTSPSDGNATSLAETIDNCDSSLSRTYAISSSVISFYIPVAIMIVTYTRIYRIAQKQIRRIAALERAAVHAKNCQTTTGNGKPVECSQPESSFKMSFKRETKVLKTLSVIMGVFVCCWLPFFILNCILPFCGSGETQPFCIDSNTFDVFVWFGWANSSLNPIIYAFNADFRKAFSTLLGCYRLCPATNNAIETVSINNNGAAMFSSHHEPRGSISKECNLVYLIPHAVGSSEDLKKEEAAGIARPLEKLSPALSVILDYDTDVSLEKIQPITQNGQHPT
TRHR agonist: agonists of human TRH receptor; P34981; TRHR cells, calcium flux fluo-8, FDSS agonist mode; activation, % at 2 µM; 360,000 tested, 0.18% active; AID 493084; also: 0% is about no effect
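Read-out: compound-evoked intracellular calcium rise in TRHR cells, fluo-8 dye, kinetic FDSS fluorescence at 1 s/cycle following a 10-cycle baseline. Cells cultured overnight before dye loading (30 min–1.5 h, RT).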
D1 antagonist: human D1 dopamine receptor antagonism; P21728; HEK293 TREx D1 cells, calcium flux, dopamine EC80; hits give low values; activity change, negative = inhibition, % at 10 µM; 360,000 tested, 3.2% active; AID 504652; in the data active = activity change below about -30%; also: % is scaled to controls: 0 for no effect and ±100 for the full control effect
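Tetracycline-induced HEK293 Trex D1 cells, force-coupled to calcium, dye-loaded; compounds added and read 180 s, then EC80 dopamine added and calcium flux tracked kinetically another 180 s.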
D1 agonist: agonists of human D1 dopamine receptor; HEK293 T-REx D1 cells, calcium flux, agonist mode; 360,000 tested, 1% active; activation, % at 2 µM; AID 504660; also: 0% is about no effect
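Tetracycline-induced HEK293 TREx D1 cells, force-coupled to calcium signalling, were dye-loaded with a no-wash calcium kit. Compound was pin-added after a 10 s baseline. Fluorescence was read kinetically at 1 cycle/s for 180 s, with calcium rises flagged as agonism.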
TRHR PAM: TRH receptor (human) allosteric enhancement | 360,000 tested, 0.66% active | AID 493056 | TRHR cells, fluo-8 calcium fluorescence, EC20 TRH enhancement | enhancement, % at 2 µM | P34981; in the data active = enhancement above about 30%; also: 0% is about no effect
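TRHR-expressing cells loaded with fluo-8 calcium dye were read kinetically (ex 480/em 530) during compound addition, then stimulated with an EC20 of TRH (10 nM final). Enhancement of the Gq-mediated intracellular calcium response was scored.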
Active calls of the source: *; · = not tested or not shown; ! = repeats disagree. Rule as the data show it, unless noted: active = activation above about 30%; inactive = the rest.

SMILES	D1 PAM	TRHR agonist	D1 antagonist	D1 agonist	TRHR PAM
C=CCn1c(SCc2cc(=O)n3cc(C)ccc3n2)nnc1-c1cccc(C)c1	7	0	-10	3	-12
COC(=O)c1ccc(Sc2ccc(C)cc2)c(N)c1	-11	-1	-36*	10	-4
CCCn1c(=O)c(C(=O)NNC(=O)c2ccccc2Cl)c(O)c2ccccc21	-6	30*	-19	21	-2
CCOC(=O)c1c(S(=O)(=O)N2CCCC(C(=O)Nc3ccccn3)C2)c(C)n(C)c1C (stereo unspecified)	1	0	11	-1	-2
COc1ccc(C(=O)C[n+]2ccc3c(c2)nc(-c2cc(OC)c(OC)cc2OC)n3C)cc1	-4	0	-31*	1	-8
COc1cc(OC)c(C(=O)COc2ncnc3ccccc23)c(OC)c1	-4	0	5	3	1
CCOC(=O)c1sc(NC(=O)c2nc3ncccn3n2)c(C(=O)OC)c1C	3	0	-14	0	-6
O=C(C1CCC(=O)N(C2CC2)C1)N1CCC(Oc2cccc(F)c2)CC1 (stereo unspecified)	-6	1	-37*	-1	3
CCCC(C(=O)NC1CCCC1)N(Cc1cccs1)C(=O)c1snc(C(N)=O)c1N (stereo unspecified)	-5	0	-36*	2	7
CN1CCN(Cc2c(O)ccc3cc(-c4ccc(Cl)cc4)c(=O)oc23)CC1	0	2	-15	32*	-2
CC(=O)NS(=O)(=O)c1ccc(NC(=O)C2c3ccccc3Oc3ccccc32)cc1	0	2	-8	0	33*
CCOc1ccc(NS(=O)(=O)c2ccc(C(=O)NCc3ccncc3)cc2)cc1	-10	1	5	12	-1
CCOC(=O)c1oc2ccc(S(=O)(=O)n3nc(-c4ccc(Cl)cc4)cc3N)cc2c1C	-2	0	-16	1	2
Cc1ccc(NC(=O)C2CCCN(S(=O)(=O)c3c(C)n[nH]c3C)C2)cc1Cl (stereo unspecified)	2	3	6	36*	-7
Cc1ccc(-c2nc3sc4c(N)ncnc4c3c3c2CCCC3)cc1	-21	0	-61*	3	7
c1ccc(CNc2ncnc3nc[nH]c23)cc1	-6	0	0	2	-6
CSC1=N/C(=C\c2cccnc2)C(=O)N1c1ccccc1	-9	0	-43*	3	-2
CN(C)c1nc(N(C)C)n(C(=O)c2ccc(F)cc2)n1	-4	0	-33*	4	-4
COC(=O)c1ccc(NC(=O)CN2C(=O)CCc3cc(S(=O)(=O)N4CCCCC4)ccc32)cc1	-1	0	7	0	-4
Cc1c(C)c2ccc(OCC(=O)N3CC[C@@]4(O)CCCC[C@H]4C3)cc2oc1=O	1	0	-11	2	5
CC1CN(CC(=O)N2CCc3[nH]c4ccccc4c3C2)CC(C)O1 (stereo unspecified)	2	0	-44*	2	1
COc1ccc(Br)cc1CN1CCN(Cc2c[nH]c3ccccc23)CC1	-18	3	-15	38*	1
COc1cccc(CN(C)CC2CCCN(CCc3ccccc3C)C2)c1 (stereo unspecified)	-3	0	-63*	4	-6
COc1cccc(NC(=O)NC(=O)c2c(C)cc(Cl)nc2Cl)c1	-4	1	-41*	2	5
O=C(NC1CCN(Cc2ccccc2)CC1)c1ccc(Cn2c(=O)c3ccccc3n(Cc3ccc(Cl)cc3)c2=O)cc1	1	1	-18	-1	-3
SMILES	D1 PAM	TRHR agonist	D1 antagonist	D1 agonist	TRHR PAM
Cc1c(C)n(C)c2ccc(C(=O)NCCCN3CCN(c4ccccc4F)CC3)cc12	-10	0	-10	0	4
COc1ccc(C(CNC(=O)c2cccc(S(=O)(=O)NCc3ccccc3)c2)N2CCOCC2)cc1 (stereo unspecified)	4	-1	-2	9	1
CC(C)N1CCN(S(=O)(=O)c2ccc3ccccc3c2)CC1	-1	-1	-92*	2	5
Cc1cc(NC(=O)C2CC=CCC2C(=O)O)no1 (stereo unspecified)	-2	0	6	-1	-3
COc1cc(NC(=O)COc2ccccc2)c(OC)cc1NC(C)=O	-3	-1	-24	3	-5
O=S(=O)(Nc1cccc(-c2cn3c(n2)SCC3)c1)c1cccs1	2	0	1	1	-18
CC(NCC(O)COc1ccc(Br)cc1)c1ccccc1 (stereo unspecified)	-10	2	-14	7	1
CN(C)S(=O)(=O)c1ccc(Cl)c(NC(=O)CSc2nnnn2-c2ccc(O)cc2)c1	4	-1	-32*	15	11
CCOC(=O)c1sc2ccccc2c1NC(=O)c1coc2ccccc2c1=O	1	0	-6	1	37*
CCC1=Nc2cc(C(=O)NCCN3CCCC3)ccc2Sc2ccccc21	-8	1	-30*	16	4
CCN(CCCNC(=O)CN1N=C(c2ccccc2)CCC1=O)c1cccc(C)c1	-1	-1	13	-4	5
Nc1nc(C2CC2)c(Sc2sc(N)nc2C2CC2)s1	0	1	-49*	24	-1
COCc1cc(C)nc(OCC(=O)N/N=C/c2ccccc2)c1C#N	-1	-2	-5	9	2
O=S(=O)(Nc1cccc2ccccc12)c1cccc2ccccc12	-6	0	-43*	3	-2
O=C(CN1CCN(c2ccc(F)cc2)CC1)c1ccc(O)cc1O	-4	0	-4	7	0
CCn1nnnc1SCC(=O)N(C1CCCCC1)C1CCCCC1	-4	0	6	6	-2
O=C1c2ccccc2C(=O)N1CCCCON1C(=O)c2ccccc2C1=O	-4	0	-36*	5	-1
COc1cccc(Nc2sc(C(=O)c3ccc4c(c3)OCO4)c(N)c2S(=O)(=O)c2ccccc2)c1	4	1	3	30	6
CC(C)c1ccc(S(=O)(=O)NCc2ccc3c(c2)CCN3C(=O)c2ccccc2)cc1	-1	0	-20	-1	3
CNC(=O)COc1ccc(-c2nn(C)c(=O)c3ccccc23)cc1	-1	0	1	1	-4
CSc1ccccc1NC(=O)c1ccncc1	2	0	2	1	2
S=C(NCCc1cccc(Cl)c1)NC1CCCCC1	-2	1	-38*	7	-10
COc1ccc(N2CCN(C3CCCN(Cc4cccc(C)c4)C3)CC2)cc1 (stereo unspecified)	-1	0	-1	2	1
CCOc1ccccc1OCCCOc1ccc(C)cc1Br	3	0	5	3	2
